Assay results taken from the supplement of paper PMC6555819.

What follows are sequences tested on PPARg homodimer (NR concentration 180 nM) (assay: PBM binding z-score (relative to random genomic background probes); higher = stronger binding; sequences stand for … in GC…GCGATTGACAGCGTAGAATGAAGG).
Outline: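 The probes on custom Agilent 4×180K protein-binding microarrays were double-stranded, with 34-nt variable regions bearing direct-repeat seeds, single-nucleotide variants, half-site ablations and random human genomic background sequences. Incubation lasted 1 h with ligand-free nuclear receptor dimers in PBS pH 7.4, 2% milk, 0.02% Triton X-100, 1 mM DTT, 0.2 mg/mL BSA and 0.4 mg/ml salmon testes DNA. Antibodies against each partner (one per run) detected bound dimers, and fluorescence scans were regression-normalized. Binding z-scores take the random background probes as reference.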
AGAATCAGGTTATTAAGATCAGGGAATTGCGGTC gave a PBM binding z-score of 1.29. Work on TCGAGTAGGTTAGGGGTATTCAGAATGGCGTCGA yielded a PBM binding z-score of 0.948. Sequence CCTACTGGGCCCTTCAGAGGTCATTGATCATATG has a PBM binding z-score of 3.64. GAGACTGGGGCAAAGCAGGTTACCATAAGGTTGG gave a PBM binding z-score of 1.16. For CCCACTGGGCCACGAAAGGTCATTGATTCAGTGA, the PBM binding z-score was 3. Work on CCAGACAGGTGAGAAGGTCACTCAGCCTCGATTA yielded a PBM binding z-score of 3.61. In the case of ATCGAAAGCTCGTGAGGTGAGTATACAGAAAGGC, the PBM binding z-score is reported as -0.405. TCTAGTTGGTCAAAGGTCACACATTCGAAATGCG gave a PBM binding z-score of 4.05. TAGCGTAGGTCAGATCGGGCCAGTATACGCTATA showed a PBM binding z-score of -0.143. In the case of TCTGGTAGATCAAAGGTTAAGAAAGCCGAAGCCT, the PBM binding z-score is reported as 0.978. Work on CGTCCAAGGTCAAGGTCAGTCAAAGAGACTCGAA yielded a PBM binding z-score of 4.54. TCATATAGGTAAAGGTGAAAGTCGAACGATATGA was tested, and the PBM binding z-score was 1.04. For ACAGACAGGTGAGTGAAGGCAACTCAGCTGGACG, the PBM binding z-score was -0.372. AGAATGAGGTTATTAAGCTCAGGGAATTGCGGTC was tested, and the PBM binding z-score was -0.0657. Work on CGTCCAAGGTAAGCAGGTCAGTGAAAGCGACGTG yielded a PBM binding z-score of 0.421. With ACTAGTTTGTCAGCTGAGGTCACACACAATTCGG the PBM binding z-score was 2.72. Sequence TCTTGTAGATCAGCAGGTTCAGAAAGCTGGCCAA has a PBM binding z-score of -0.268. For ACAGACAGGTGAGTGAAGGAAACTCAGCTGGACG, the PBM binding z-score was -0.703. TCTTGTAGATCAAAAGAGGTTAAGAAAGTGCGCT gave a PBM binding z-score of 0.373. For TTACCGAGGTGAAGGTCGTTGATCCCTCTGTAGA, the PBM binding z-score was 0.505. CCGAGTAGGTTATGAGGCATTCAGGCAACGGTGA was tested, and the PBM binding z-score was 0.571. CGAACTAGGTCATGCAGGACAGTGAATACATTGA was tested, and the PBM binding z-score was 1.1. CGTCCAAGGTGAGAGAGGTCAGTGAATGCCGAGT gave a PBM binding z-score of 2.8. Sequence ACACGGAGGACAAAGGTCAGAGCTACGCCAGTGA has a PBM binding z-score of 3.82. Sequence AGTCAAAGTTCGTCTAGGTAACGTAAGATATGCT has a PBM binding z-score of 1.41. Work on AAAACAGGGTCACTAGGCCAGAGTAGGTACGAAT yielded a PBM binding z-score of 2.68. ACAGACAGGTGAGTGAAGGTAATTCAGCTGGACG showed a PBM binding z-score of -0.206. In the case of ATCTCTAGGTAACCAAGTTCAATGAATGCCGAAC, the PBM binding z-score is reported as 1.22. GGAACGAGGGCAAGTTGATAGCGGAGTTTGATGG showed a PBM binding z-score of 0.26. In the case of ACCATTAGTTGAGACGAGGGCAACCGATAGGTTG, the PBM binding z-score is reported as 0.403. For ATATGTAGGTTATCGGTTCATTCAGTTTGCGCAT, the PBM binding z-score was 2.66. AGAATGAGGTTAAGAACAGGGAAACAGAATACAT gave a PBM binding z-score of 0.811. With TCTCGGAGGCCACGAAAGGTCAGAGCTCGACATC the PBM binding z-score was 2.29. TCTAGTTGGTCAAAGGTCATACACTCGAAATGCG was tested, and the PBM binding z-score was 4.5. Sequence CTAACTAGGTCAAGGACAGTGAATCTCCGCACGC has a PBM binding z-score of 3.48. With TTGCCTAGGTCAGATCGGGCCAGTATACGCTATA the PBM binding z-score was 0.162. Work on ACTACTTGGTCAGCTGAGGTCACACACAATTCGG yielded a PBM binding z-score of 4.02. With CGTCCAAGGTCAGCAAGTCAGTGAAAGCGACGTG the PBM binding z-score was 2.24. With CCTTTCGGGTCACGAGGTTATAGCACGACGAGCG the PBM binding z-score was 2.82. CGTCAAAATTCAACTAAGGTAACGTAAAGCACGC showed a PBM binding z-score of -0.0431.
